For one sequence, binding signal results are on record in article PMC7862700, “An all-to-all approach to the identification of sequence-specific readers for epigenetic DNA modifications on cytosine”.

Assay in all cases: DAPPL (digital affinity profiling via proximity ligation, sequencing); 10 mM Tris-HCl pH 7.5, 50 mM NaCl, 1 mM DTT, 4% glycerol, room temperature, 30 min; GST-TFs on glutathione beads, 16-mer random dsDNA library, 0.1% formaldehyde crosslink after washing; high values mean tight binding
Holding throughout (details): protein: recombinant; tags: N-terminal GST; dsDNA, one strand shown

In one assay the target is T1, ELK1 (Homo sapiens, UniProt P19419 1-428).
T1 sequence: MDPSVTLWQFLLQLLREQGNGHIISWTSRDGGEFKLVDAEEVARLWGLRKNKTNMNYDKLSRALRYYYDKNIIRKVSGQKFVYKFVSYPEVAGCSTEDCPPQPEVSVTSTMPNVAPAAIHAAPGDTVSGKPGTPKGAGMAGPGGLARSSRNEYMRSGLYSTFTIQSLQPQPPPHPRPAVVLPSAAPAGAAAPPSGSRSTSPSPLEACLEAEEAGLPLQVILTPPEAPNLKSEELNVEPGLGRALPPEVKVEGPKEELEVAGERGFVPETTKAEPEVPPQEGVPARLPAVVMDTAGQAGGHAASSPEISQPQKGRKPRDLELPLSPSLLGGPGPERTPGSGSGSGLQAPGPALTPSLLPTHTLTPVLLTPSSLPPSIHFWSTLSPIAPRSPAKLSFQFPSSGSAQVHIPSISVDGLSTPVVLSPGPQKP
A digest of the protocol: (§1)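 GST fusions of human transcription factors were expressed in yeast and captured with glutathione beads. Once given DNA barcodes and pooled alongside a tag-only sample, they were incubated for 30 min at room temperature with 200 nmole of a random double-stranded 16-mer DNA library in Tris/NaCl/DTT/glycerol buffer, then washed, crosslinked (0.1% formaldehyde), proximity-ligated, PCR-amplified and sequenced on an Illumina NextSeq500. The binding signal of each hexamer is its read frequency for a factor divided by its frequency for the tag-only sample.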

The target in a further assay is T2, GABPA (Homo sapiens, UniProt Q06546 1-454).
T2 sequence: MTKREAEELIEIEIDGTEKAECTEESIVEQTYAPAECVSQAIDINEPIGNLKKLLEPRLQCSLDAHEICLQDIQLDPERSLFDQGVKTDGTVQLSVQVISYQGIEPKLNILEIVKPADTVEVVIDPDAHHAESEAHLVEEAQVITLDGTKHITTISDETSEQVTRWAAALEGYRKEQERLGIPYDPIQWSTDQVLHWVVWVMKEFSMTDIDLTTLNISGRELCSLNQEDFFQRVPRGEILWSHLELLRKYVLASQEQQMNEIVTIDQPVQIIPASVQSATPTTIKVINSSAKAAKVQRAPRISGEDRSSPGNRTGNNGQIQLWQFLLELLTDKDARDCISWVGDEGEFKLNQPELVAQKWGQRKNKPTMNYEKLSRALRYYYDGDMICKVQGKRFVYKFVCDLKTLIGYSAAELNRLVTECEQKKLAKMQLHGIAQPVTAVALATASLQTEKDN
A digest of the protocol: as §1

For a further assay, the target named is T3, ERG (Homo sapiens, UniProt P11308 1-479).
T3 sequence: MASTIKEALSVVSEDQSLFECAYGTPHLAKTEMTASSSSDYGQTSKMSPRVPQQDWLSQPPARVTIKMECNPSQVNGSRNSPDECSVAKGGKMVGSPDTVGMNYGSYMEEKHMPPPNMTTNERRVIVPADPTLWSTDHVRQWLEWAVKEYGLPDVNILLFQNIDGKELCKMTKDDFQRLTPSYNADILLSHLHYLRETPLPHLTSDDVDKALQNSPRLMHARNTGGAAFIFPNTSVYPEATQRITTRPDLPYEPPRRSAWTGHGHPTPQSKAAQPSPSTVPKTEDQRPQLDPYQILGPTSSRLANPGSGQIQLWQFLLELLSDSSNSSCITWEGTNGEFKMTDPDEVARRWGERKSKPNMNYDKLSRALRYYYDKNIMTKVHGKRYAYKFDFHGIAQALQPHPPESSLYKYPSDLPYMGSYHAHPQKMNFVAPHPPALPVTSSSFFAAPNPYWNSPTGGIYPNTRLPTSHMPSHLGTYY
A digest of the protocol:
as §1

The next assay has as its target ELF1 (Homo sapiens, UniProt P32519 1-619). A digest of the protocol: as §1
The target of a further assay is T4, EHF (Homo sapiens, UniProt Q9NZC4 1-300).
T4 sequence: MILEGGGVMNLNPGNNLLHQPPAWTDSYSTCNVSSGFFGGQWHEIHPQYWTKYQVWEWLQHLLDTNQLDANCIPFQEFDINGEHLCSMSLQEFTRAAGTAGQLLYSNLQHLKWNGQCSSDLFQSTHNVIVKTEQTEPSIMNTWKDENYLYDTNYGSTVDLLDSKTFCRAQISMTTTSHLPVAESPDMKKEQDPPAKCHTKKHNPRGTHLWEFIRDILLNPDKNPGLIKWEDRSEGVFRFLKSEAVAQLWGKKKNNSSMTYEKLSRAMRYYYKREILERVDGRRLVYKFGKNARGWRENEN
A digest of the protocol:
as §1

The target in a further assay is SPI1 (Homo sapiens, UniProt P17947 1-270). A digest of the protocol:
as §1

The next assay has as its target SPIB (Homo sapiens, UniProt Q01892 1-262). A digest of the protocol:
as §1

Another assay deals with ETV5 (Homo sapiens, UniProt P41161 1-510). A digest of the protocol:
as §1

For a further assay, the target named is ELF4 (Homo sapiens, UniProt Q99607 1-663). A digest of the protocol:
as §1

A further assay deals with T5, ELK4 (Homo sapiens, UniProt P28324-2 1-405).
T5 sequence: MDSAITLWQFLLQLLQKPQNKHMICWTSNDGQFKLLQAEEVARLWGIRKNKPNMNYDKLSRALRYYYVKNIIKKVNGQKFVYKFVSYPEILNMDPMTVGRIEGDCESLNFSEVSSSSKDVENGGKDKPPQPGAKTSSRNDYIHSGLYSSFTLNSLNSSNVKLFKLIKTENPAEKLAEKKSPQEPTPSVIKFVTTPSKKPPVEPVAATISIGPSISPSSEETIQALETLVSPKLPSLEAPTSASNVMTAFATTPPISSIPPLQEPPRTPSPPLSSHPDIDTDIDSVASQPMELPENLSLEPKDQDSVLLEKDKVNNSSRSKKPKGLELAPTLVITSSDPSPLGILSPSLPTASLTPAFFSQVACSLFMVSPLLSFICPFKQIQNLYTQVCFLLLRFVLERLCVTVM
A digest of the protocol: as §1

The target in another assay is T6, ELF3 (Homo sapiens, UniProt P78545 1-371).
T6 sequence: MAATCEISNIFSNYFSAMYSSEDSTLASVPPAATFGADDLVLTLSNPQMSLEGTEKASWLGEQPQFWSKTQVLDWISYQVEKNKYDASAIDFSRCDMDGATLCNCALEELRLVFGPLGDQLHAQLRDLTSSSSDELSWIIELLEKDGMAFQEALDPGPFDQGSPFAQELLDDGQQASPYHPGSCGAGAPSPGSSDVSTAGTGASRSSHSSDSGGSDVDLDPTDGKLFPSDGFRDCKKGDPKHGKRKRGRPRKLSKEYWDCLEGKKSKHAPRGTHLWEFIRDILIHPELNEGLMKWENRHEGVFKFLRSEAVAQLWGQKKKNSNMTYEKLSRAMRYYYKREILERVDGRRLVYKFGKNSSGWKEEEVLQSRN
A digest of the protocol:
as §1

The target in another assay is ETV1 (Homo sapiens, UniProt P50549 1-477). A digest of the protocol: as §1
In the next assay the target is T7, ERF (Homo sapiens, UniProt P50548 1-548).
T7 sequence: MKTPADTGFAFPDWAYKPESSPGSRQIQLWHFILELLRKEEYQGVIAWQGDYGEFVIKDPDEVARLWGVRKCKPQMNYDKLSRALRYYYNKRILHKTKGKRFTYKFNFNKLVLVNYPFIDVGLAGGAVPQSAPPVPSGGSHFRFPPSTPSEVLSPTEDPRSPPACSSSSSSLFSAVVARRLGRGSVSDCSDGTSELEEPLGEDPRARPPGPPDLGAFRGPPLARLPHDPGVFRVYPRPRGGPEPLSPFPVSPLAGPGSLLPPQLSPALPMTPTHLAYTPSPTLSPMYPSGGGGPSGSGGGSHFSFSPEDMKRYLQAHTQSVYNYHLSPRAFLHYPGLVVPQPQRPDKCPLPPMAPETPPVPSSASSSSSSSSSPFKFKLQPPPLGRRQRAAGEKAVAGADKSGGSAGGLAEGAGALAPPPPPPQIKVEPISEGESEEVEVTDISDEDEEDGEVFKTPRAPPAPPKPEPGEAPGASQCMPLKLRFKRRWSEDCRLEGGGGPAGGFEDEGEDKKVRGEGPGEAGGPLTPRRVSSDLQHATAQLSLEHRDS
A digest of the protocol: as §1

Another assay addresses T8, ETV3L (Homo sapiens, UniProt Q6ZN32 1-361).
T8 sequence: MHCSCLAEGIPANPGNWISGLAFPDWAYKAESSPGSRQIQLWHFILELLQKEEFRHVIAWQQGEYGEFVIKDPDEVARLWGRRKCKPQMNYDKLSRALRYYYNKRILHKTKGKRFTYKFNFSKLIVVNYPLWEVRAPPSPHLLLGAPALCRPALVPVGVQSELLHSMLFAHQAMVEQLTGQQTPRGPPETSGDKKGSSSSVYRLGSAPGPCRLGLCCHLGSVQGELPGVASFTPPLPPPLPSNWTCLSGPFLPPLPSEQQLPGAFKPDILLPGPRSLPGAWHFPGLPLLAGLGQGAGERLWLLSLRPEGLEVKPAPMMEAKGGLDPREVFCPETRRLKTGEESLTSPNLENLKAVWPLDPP
A digest of the protocol: as §1

The target in the next assay is T9, ETS2 (Homo sapiens, UniProt P15036 1-469).
T9 sequence: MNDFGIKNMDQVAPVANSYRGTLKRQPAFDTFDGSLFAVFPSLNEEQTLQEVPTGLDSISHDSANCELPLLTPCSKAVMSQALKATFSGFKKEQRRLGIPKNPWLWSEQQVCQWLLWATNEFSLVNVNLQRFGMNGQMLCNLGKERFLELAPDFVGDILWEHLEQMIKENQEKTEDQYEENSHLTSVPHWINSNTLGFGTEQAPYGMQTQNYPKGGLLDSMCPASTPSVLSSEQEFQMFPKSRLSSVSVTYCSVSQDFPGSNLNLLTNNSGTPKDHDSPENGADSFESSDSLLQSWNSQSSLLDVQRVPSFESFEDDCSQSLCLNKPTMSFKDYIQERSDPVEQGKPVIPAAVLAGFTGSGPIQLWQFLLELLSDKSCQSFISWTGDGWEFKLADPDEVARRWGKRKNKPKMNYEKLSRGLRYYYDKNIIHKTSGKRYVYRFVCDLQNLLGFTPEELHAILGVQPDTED
A digest of the protocol: as §1

The next assay has as its target T10, ETV7 (Homo sapiens, UniProt Q9Y603 1-341).
T10 sequence: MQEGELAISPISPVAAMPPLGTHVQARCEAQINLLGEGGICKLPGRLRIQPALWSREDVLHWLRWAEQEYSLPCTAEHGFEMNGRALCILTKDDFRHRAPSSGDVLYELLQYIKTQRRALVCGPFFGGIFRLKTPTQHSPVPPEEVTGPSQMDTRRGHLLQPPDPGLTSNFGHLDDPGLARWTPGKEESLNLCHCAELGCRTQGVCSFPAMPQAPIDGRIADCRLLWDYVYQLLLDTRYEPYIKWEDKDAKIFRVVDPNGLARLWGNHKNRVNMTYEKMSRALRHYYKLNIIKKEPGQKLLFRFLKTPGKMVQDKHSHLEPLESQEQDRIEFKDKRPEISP
A digest of the protocol: as §1

The next assay concerns the target T11, ETV3 (Homo sapiens, UniProt P41162-2 1-143).
T11 sequence: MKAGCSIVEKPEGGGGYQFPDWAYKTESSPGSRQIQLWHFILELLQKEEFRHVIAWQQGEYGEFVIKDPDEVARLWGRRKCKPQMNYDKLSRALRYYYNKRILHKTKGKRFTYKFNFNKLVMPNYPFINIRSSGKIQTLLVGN
A digest of the protocol:
as §1

The next assay addresses ETV6 (Homo sapiens, UniProt P41212 1-452). A digest of the protocol: as §1

ELF1, sequence (P32519 whole entry): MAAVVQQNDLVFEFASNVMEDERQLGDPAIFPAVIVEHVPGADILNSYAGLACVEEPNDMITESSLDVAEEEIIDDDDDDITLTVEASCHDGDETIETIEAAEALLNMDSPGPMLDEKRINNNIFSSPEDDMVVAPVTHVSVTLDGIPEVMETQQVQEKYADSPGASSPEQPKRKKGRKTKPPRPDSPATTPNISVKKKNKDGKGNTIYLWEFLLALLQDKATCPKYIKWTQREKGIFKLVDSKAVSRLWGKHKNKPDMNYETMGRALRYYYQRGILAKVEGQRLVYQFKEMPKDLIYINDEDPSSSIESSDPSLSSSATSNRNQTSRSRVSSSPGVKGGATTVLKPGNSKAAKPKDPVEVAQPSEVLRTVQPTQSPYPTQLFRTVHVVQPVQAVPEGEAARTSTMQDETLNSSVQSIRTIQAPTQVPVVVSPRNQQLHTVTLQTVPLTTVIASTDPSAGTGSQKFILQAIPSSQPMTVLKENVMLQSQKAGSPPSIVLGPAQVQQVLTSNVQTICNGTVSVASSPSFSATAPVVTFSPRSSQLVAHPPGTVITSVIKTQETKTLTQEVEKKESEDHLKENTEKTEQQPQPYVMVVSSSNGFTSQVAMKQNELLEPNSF
ETV5, sequence (P41161 whole entry): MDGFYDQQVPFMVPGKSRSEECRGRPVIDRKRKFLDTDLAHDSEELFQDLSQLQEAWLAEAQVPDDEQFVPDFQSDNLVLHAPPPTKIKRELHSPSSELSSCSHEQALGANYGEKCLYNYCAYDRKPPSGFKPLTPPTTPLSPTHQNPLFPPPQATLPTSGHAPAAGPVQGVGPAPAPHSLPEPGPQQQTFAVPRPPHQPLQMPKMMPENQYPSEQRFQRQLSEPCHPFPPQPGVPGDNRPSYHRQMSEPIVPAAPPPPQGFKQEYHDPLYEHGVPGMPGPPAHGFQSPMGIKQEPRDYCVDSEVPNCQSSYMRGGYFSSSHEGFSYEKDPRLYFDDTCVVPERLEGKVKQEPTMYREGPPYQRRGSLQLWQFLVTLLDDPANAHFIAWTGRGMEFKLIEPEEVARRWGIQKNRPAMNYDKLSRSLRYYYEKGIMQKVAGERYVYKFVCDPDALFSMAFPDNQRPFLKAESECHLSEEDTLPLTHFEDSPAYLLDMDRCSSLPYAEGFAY
SPIB, sequence (Q01892 whole entry): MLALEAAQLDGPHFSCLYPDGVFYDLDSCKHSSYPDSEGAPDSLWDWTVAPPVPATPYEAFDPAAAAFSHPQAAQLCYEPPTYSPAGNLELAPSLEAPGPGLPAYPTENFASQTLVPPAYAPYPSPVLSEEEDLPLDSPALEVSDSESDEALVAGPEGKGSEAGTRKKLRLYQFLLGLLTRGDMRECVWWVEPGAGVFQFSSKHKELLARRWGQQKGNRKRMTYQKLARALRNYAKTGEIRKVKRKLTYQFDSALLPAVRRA
ETV1, sequence (P50549 whole entry): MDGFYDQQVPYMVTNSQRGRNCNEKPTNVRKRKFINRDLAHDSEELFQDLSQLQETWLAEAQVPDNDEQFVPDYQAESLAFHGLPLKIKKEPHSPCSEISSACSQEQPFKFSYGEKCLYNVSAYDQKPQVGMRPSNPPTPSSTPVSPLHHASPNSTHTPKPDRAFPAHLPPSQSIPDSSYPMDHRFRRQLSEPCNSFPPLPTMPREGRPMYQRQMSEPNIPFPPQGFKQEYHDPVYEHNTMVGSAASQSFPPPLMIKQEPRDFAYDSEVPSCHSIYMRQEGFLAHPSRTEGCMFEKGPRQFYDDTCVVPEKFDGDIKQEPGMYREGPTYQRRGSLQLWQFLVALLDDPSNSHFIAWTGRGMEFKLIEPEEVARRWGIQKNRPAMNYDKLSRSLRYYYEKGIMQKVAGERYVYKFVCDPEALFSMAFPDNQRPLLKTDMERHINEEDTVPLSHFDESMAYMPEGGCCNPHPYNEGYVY
ELF4, sequence (Q99607 whole entry): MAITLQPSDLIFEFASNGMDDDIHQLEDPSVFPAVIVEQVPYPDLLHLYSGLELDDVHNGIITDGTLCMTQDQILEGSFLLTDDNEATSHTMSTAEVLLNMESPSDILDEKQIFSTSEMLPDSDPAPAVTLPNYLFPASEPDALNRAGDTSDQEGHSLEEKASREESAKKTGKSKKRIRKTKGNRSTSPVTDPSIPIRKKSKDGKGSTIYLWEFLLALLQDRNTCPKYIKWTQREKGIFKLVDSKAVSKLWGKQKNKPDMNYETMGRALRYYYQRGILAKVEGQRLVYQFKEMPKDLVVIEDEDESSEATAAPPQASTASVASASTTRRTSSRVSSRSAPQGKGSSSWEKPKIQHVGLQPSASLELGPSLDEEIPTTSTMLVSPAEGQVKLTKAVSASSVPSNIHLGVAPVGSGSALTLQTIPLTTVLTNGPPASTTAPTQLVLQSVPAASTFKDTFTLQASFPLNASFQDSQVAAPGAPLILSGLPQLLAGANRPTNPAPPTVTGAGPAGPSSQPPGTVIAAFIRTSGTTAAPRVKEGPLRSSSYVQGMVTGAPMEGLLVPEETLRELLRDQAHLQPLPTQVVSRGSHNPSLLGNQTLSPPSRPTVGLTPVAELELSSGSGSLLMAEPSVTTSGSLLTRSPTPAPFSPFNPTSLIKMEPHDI
ETV6, sequence (P41212 whole entry): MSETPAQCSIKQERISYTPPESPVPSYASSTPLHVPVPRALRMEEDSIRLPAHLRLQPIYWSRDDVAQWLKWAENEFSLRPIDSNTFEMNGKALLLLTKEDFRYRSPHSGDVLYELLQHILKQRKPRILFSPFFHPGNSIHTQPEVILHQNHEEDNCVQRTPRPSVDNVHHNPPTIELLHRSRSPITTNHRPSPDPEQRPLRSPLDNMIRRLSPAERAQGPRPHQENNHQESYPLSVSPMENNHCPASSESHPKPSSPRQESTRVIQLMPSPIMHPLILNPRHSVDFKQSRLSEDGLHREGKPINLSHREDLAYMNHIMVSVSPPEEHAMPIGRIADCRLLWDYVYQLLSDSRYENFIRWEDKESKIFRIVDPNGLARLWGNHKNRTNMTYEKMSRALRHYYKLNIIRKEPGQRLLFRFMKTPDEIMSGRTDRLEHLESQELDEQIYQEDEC

Turning to GTAGCT, the binding signal with ELK1 was 1.08 fold enrichment (6-mer frequency, TF over GST control); with GABPA it was 1.12 fold enrichment (6-mer frequency, TF over GST control); with ERG, 1.05 fold enrichment (6-mer frequency, TF over GST control); with ELF1 it was 1.06 fold enrichment (6-mer frequency, TF over GST control); with EHF, 1.12 fold enrichment (6-mer frequency, TF over GST control); in the assay with SPI1, 1.09 fold enrichment (6-mer frequency, TF over GST control). For the same sequence, the binding signal with SPIB is 1.18 fold enrichment (6-mer frequency, TF over GST control); with ETV5, 1.14 fold enrichment (6-mer frequency, TF over GST control); in the assay with ELF4, 1.1 fold enrichment (6-mer frequency, TF over GST control); with ELK4 it was 1.17 fold enrichment (6-mer frequency, TF over GST control); with ELF3 it was 1.18 fold enrichment (6-mer frequency, TF over GST control); with ETV1 it was 1.13 fold enrichment (6-mer frequency, TF over GST control). The binding signal is 1.1 fold enrichment (6-mer frequency, TF over GST control) with ERF; 1.08 fold enrichment (6-mer frequency, TF over GST control) in the assay with ETV3L; 1.13 fold enrichment (6-mer frequency, TF over GST control) with ETS2; 1.12 fold enrichment (6-mer frequency, TF over GST control) in the assay with ETV7; 1.09 fold enrichment (6-mer frequency, TF over GST control) with ETV3; 1.06 fold enrichment (6-mer frequency, TF over GST control) in the assay with ETV6.
